# Source: PubChem BioAssay AID2284345 (EPA ToxCast)
# Records with an inconclusive call do not appear. Calls of active or inactive are those of the source. How the source made its calls: active means hit-call score of the fitted dose curve at least 0.9, where 1 is the maximum; inconclusive means response in the unintended direction; inactive means score below 0.9.
# Test system: zebrafish Glucocorticoid Receptor (GR), gene 553740
# Experiment: ATG_zfGR_EcoTox2: Attagene TRANS-FACTORIAL EcoTox-2 HepG2 Assay for zebrafish Glucocorticoid Receptor (GR)
# Method: ATG_EcoTox2 is a cell-based, multiplexed assay created by modifying the existing Attagene TRANS-FACTORIAL system to include a panel of nuclear receptors from some or all the following species: human (Homo sapiens), african clawed frog (Xenopus laevis), rainbow trout (Oncorhynchus mykiss), japanese medaka (Oryzias latipes), and zebrafish (Danio rerio). The ECOTOX2-FACTORIAL format uses HepG2, a human liver cell line, with measurements taken at 24 hours after chemical dosing in a 24-well plate. ATG_zfGR_EcoTox2 is one of 29 assay components calculated in the ATG_EcoTox2 assay. It is designed to make measurements of mRNA induction, a form of inducible reporter, as detected with fluorescence intensity signals by Reverse transcription polymerase chain reaction (RT-PCR) and Capillary electrophoresis technology.The assay endpoint ATG_zfGR_EcoTox2 was analyzed in the positive analysis fitting direction relative to DMSO as the negative control and baseline of activity. Using a type of inducible reporter, measures of mRNA for gain-of-signal activity can be used to understand the reporter gene at the transcription factor-level as they relate to the gene for glucocorticoid receptor. Furthermore, this assay endpoint can be referred to as a primary readout, because this assay has produced multiple assay endpoints where this one serves a reporter gene function. […]
row,Compound,outcome
1,O=S(=O)(O)C(F)(F)C(F)(F)C(F)(F)C(F)(F)C(F)(F)C(F)(F)F,inactive
2,O=P(Oc1ccccc1)(Oc1ccccc1)Oc1ccccc1,inactive
